The text below walks through data of PubChem BioAssay (Tox21).

Values joined by “and” are separate entries in the source; they are usually repeats but may differ in a detail not shown here. Equal entries are not always repeated. Records with an inconclusive call do not appear. A call without a number means that no potency is given here. Some compounds were tested as several samples or in several runs, with calls that do not always agree. Active and inactive are the calls of the source. Calls follow the shape of the dose curve; as a rule, active = well fitted curve in the direction sought with a large enough effect in the repeat runs; inconclusive = weak or mixed curves; inactive = no such curve, though single readings can be large; an effect the other way counts as inactive or inconclusive.
Potency is read from the fitted curve at half-maximal effect.

Test system in one test: not listed separately
The experiment in a line: qHTS assay to identify aromatase inhibitors - cell viability counter screen (AID 743084).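 Also: cells stimulated with testosterone during compound exposure; nearly all actives have a fitted effect of over 55% in size.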 The note with it: MCF-7 aro ERE viability, CellTiter-Fluor, 24 h; series mostly up to 70.3 µM. Background: Quantitative high-throughput screening tests each substance at several concentrations.
As for `COC(=O)Nc1nc2ccc(Sc3ccccc3)cc2[nH]1`, the Potency entry was “inactive”.

Turning to `CCCCOCCOCCOC(=O)CCCCC(=O)OCCOCCOCCCC`, the Potency result is “inactive”.

In the case of `CCCCCCCCC`, the Potency entry is “inactive”.

On to `OC[C@@H](O)[C@H](O)[C@H](O)[C@@H](O)CO`, for which the Potency result is “inactive”.

For `CC(C)Cc1ccccc1`, the Potency result was “inactive”.

As to `CC1=C(CC(=O)O)c2cc(F)ccc2/C1=C\c1ccc(S(C)=O)cc1` (stereo not drawn), the Potency entry was “inactive”.

In the case of `CCCCCC/C=C/CCCCCCCC(=O)O`, the Potency result is “inactive”.

Regarding `O=S(=O)(Oc1ccc(Cl)cc1Cl)c1ccccc1`, the Potency entry was “inactive”.

For `O=[N+]([O-])c1cccc(Cl)c1`, the Potency entry is “inactive”.

Regarding `Cc1cc(O)c2c(c1)C(=O)c1cc(O)cc(O)c1C2=O`, the Potency is 11.9 µM (active) and 24.3 µM (active).

Regarding `CCCCCCCCCCCCOCC1CO1` (stereo not drawn), the Potency entry was “inactive”.

Regarding `Cc1ccc(C)c(C)c1`, the Potency result was “inactive”.

With `OC1CCCC1`, the Potency result is “inactive”.

As for `NC(=O)/N=N/C(N)=O`, the Potency result is “inactive”.

Take `c1ccc2ccccc2c1`: the Potency entry is “inactive”.

Take `CC1(C)O[C@@H]2C[C@H]3[C@@H]4C[C@H](F)C5=CC(=O)CC[C@]5(C)[C@H]4[C@@H](O)C[C@]3(C)[C@]2(C(=O)CO)O1`: the Potency entry was “inactive”.

On to `Cc1ccc(C(=O)O)o1`, for which the Potency entry is “inactive”.

Regarding `C=C(C#N)C(=O)OCC`, the Potency entry was “inactive”.

Turning to `O=C(c1ccc(O)cc1)c1ccc(O)cc1O`, the Potency result was “inactive”.

On to `Nc1cc(-c2ccncc2)c[nH]c1=O`, for which the Potency entry was “inactive”.

Consider `CC1=C(/C=C/C(C)=C/C=C/C(C)=C/CO)C(C)(C)CCC1`, for which the Potency result was “inactive and 72.3 µM (active)”.

Consider `O=C(c1cc(O)c(O)c(O)c1)c1ccc(O)c(O)c1O`, for which the Potency was 34.3 µM (active).

As to `O=S(=O)(O)CCS`, the Potency entry is “inactive”.

Turning to `OCC1CCCO1` (stereo not drawn), the Potency result is “inactive”.

On to `Cc1ccc(N)c(S(=O)(=O)O)c1`, for which the Potency result is “inactive”.

As for `C/C=C(C)/C=C/C=C(C)C`, the Potency result was “inactive”.

For the compound `NCCc1ccc(O)c(O)c1`, the Potency is 27.4 µM (active).

Consider `CCCCC(CC)COC(=O)/C=C\C(=O)OCC(CC)CCCC` (stereo not drawn), for which the Potency result was “inactive”.

`CCOC(=O)C1OC1c1ccccc1` (stereo not drawn): the Potency result is “inactive”.

Regarding `CC1COc2ccccc2N1C(=O)C(Cl)Cl` (stereo not drawn), the Potency is 27.3 µM (active).

In the case of `O=C(O)c1cc(-c2ccccc2)nc2ccccc12`, the Potency entry is “inactive”.

As for `CCCCC/C=C\C/C=C\CCCCCCCC(=O)OC`, the Potency result is “inactive”.

Take `Nc1nc2ncc(CNc3ccc(C(=O)N[C@@H](CCC(=O)O)C(=O)O)cc3)nc2c(=O)[nH]1`: the Potency entry was “inactive”.

On to `O=[N+]([O-])C(CO)(CO)CO`, for which the Potency result was “inactive”.

As for `NS(=O)(=O)c1cc2c(cc1Cl)NC=NS2(=O)=O`, the Potency result is “inactive”.

Turning to `CCC(=O)O`, the Potency result is “inactive”.

For the compound `NCCNCCNCCNCCN`, the Potency entry was “inactive”.

Consider `CCOC(=O)[C@H](CCc1ccccc1)N[C@@H](C)C(=O)N1Cc2ccccc2C[C@H]1C(=O)O`, for which the Potency entry is “inactive”.

As for `O=C(Oc1ccccc1)c1ccc(O)cc1`, the Potency entry was “inactive”.

In another test the target is Aryl hydrocarbon receptor (Homo sapiens) (UniProt P35869). The experiment in a line: qHTS assay to identify small molecule that activate the aryl hydrocarbon receptor (AhR) signaling pathway (AID 743085). Also: nearly all actives have a fitted effect of over 15% in size. Conditions: HepG2 AhR-luc (HG2L7.5c1), luciferase, 24 h; series mostly up to 70.3 µM. In a few lines: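 A multiplexed format paired cell viability (CellTiter-Fluor fluorescence) with AhR-dependent luciferase output (ONE-Glo luminescence) in the same wells of HepG2 DRE-luc cells after 24 h compound exposure at 37C.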
Sequence of Aryl hydrocarbon receptor (Homo sapiens) (P35869 whole entry, looked up): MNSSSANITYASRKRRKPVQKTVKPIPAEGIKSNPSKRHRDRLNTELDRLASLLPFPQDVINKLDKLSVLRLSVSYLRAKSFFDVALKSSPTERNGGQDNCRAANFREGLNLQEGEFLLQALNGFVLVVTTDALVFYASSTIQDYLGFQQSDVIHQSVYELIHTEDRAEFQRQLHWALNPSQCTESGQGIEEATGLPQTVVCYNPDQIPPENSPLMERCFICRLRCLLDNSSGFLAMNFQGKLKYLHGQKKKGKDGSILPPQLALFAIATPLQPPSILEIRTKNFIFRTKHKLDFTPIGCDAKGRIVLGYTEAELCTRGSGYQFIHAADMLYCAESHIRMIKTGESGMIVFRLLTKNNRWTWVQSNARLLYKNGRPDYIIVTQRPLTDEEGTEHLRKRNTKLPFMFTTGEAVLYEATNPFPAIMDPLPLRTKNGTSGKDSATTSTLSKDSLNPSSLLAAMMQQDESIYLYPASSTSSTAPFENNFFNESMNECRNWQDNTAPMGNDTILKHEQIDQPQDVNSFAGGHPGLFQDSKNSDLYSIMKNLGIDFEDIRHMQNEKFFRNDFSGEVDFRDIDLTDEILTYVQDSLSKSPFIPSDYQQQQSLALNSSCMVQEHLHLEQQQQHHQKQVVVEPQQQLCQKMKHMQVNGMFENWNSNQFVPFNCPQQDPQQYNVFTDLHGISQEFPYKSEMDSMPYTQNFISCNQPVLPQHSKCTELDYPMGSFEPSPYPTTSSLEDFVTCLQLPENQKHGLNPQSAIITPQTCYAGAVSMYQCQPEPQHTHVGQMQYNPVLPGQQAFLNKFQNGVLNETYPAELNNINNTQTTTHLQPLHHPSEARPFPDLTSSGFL
As for `COC(=O)Nc1nc2ccc(Sc3ccccc3)cc2[nH]1`, the Potency was 1.8 µM (active) and 9.69 µM (active).

For `CCCCOCCOCCOC(=O)CCCCC(=O)OCCOCCOCCCC`, the Potency result was “inactive”.

Consider `CCCCCCCCC`, for which the Potency result is “inactive”.

Turning to `OC[C@@H](O)[C@H](O)[C@H](O)[C@@H](O)CO`, the Potency entry was “inactive”.

In the case of `CC(C)Cc1ccccc1`, the Potency entry is “inactive”.

As to `CC1=C(CC(=O)O)c2cc(F)ccc2/C1=C\c1ccc(S(C)=O)cc1` (stereo not drawn), the Potency is 13.3 µM (active) and 24.3 µM (active).

As for `CCCCCC/C=C/CCCCCCCC(=O)O`, the Potency entry was “inactive”.

On to `O=S(=O)(Oc1ccc(Cl)cc1Cl)c1ccccc1`, for which the Potency result was “inactive”.

For the compound `O=[N+]([O-])c1cccc(Cl)c1`, the Potency result was “inactive”.

`Cc1cc(O)c2c(c1)C(=O)c1cc(O)cc(O)c1C2=O`: the Potency was 5.97 µM (active) and 34.4 µM (active).

On to `CCCCCCCCCCCCOCC1CO1` (stereo not drawn), for which the Potency entry was “inactive”.

Turning to `Cc1ccc(C)c(C)c1`, the Potency result was “inactive”.

For the compound `OC1CCCC1`, the Potency result was “inactive”.

Turning to `NC(=O)/N=N/C(N)=O`, the Potency entry is “inactive”.

For the compound `c1ccc2ccccc2c1`, the Potency entry was “inactive”.

In the case of `CC1(C)O[C@@H]2C[C@H]3[C@@H]4C[C@H](F)C5=CC(=O)CC[C@]5(C)[C@H]4[C@@H](O)C[C@]3(C)[C@]2(C(=O)CO)O1`, the Potency result is “inactive”.

Turning to `Cc1ccc(C(=O)O)o1`, the Potency entry was “inactive”.

Turning to `C=C(C#N)C(=O)OCC`, the Potency result is “inactive”.

Consider `O=C(c1ccc(O)cc1)c1ccc(O)cc1O`, for which the Potency is 24.3 µM (active).

In the case of `Nc1cc(-c2ccncc2)c[nH]c1=O`, the Potency entry was “inactive”.

For `CC1=C(/C=C/C(C)=C/C=C/C(C)=C/CO)C(C)(C)CCC1`, the Potency result was “inactive”.

Take `O=C(c1cc(O)c(O)c(O)c1)c1ccc(O)c(O)c1O`: the Potency is 15.4 µM (active).

On to `O=S(=O)(O)CCS`, for which the Potency result is “inactive”.

Turning to `OCC1CCCO1` (stereo not drawn), the Potency entry was “inactive”.

For the compound `Cc1ccc(N)c(S(=O)(=O)O)c1`, the Potency result is “inactive”.

As for `C/C=C(C)/C=C/C=C(C)C`, the Potency result is “inactive”.

Regarding `NCCc1ccc(O)c(O)c1`, the Potency entry is “inactive”.

As for `CCCCC(CC)COC(=O)/C=C\C(=O)OCC(CC)CCCC` (stereo not drawn), the Potency entry was “inactive”.

With `CCOC(=O)C1OC1c1ccccc1` (stereo not drawn), the Potency result was “inactive”.

For the compound `CC1COc2ccccc2N1C(=O)C(Cl)Cl` (stereo not drawn), the Potency was 17.2 µM (active) and inactive.

Regarding `O=C(O)c1cc(-c2ccccc2)nc2ccccc12`, the Potency is 58.4 µM (active).

For the compound `CCCCC/C=C\C/C=C\CCCCCCCC(=O)OC`, the Potency result was “inactive”.

Turning to `Nc1nc2ncc(CNc3ccc(C(=O)N[C@@H](CCC(=O)O)C(=O)O)cc3)nc2c(=O)[nH]1`, the Potency entry was “inactive”.

For the compound `O=[N+]([O-])C(CO)(CO)CO`, the Potency result is “inactive”.

Consider `NS(=O)(=O)c1cc2c(cc1Cl)NC=NS2(=O)=O`, for which the Potency entry is “inactive”.

On to `CCC(=O)O`, for which the Potency result was “inactive”.

For the compound `NCCNCCNCCNCCN`, the Potency result is “inactive”.

Consider `CCOC(=O)[C@H](CCc1ccccc1)N[C@@H](C)C(=O)N1Cc2ccccc2C[C@H]1C(=O)O`, for which the Potency is 6.16 µM (active).

For `O=C(Oc1ccccc1)c1ccc(O)cc1`, the Potency entry is “inactive”.
